# The entries come from a sample that favours hits as a whole.
# FECH inh – inhibitors of human ferrochelatase, primary screen, biochemical, purified FECH, Ni-mesoporphyrin absorbance; Ferrochelatase, mitochondrial (Homo sapiens), P22830; Ni-mesoporphyrin absorbance 550 nm; calls only at 10 µM (by protocol); 20,000 tested, 3.3% active;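 active = enzyme reaction rate more than 3 SD below the solvent-only control wells on the same plate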;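 note: lower slope than DMSO wells means FECH inhibition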
# Target sequence (P22830 whole entry, looked up): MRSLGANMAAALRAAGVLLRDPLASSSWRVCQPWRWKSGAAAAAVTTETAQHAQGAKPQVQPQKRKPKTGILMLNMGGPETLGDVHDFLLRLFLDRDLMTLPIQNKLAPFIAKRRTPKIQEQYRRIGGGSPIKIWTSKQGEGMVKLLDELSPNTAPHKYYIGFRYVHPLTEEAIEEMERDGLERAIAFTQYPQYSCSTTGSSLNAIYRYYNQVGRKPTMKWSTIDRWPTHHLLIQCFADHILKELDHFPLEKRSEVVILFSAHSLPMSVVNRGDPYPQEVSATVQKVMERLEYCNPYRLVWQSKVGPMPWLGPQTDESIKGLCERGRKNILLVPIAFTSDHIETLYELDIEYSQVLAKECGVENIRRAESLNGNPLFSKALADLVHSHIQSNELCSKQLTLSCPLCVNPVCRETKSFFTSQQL
# * hit, by the source's call; i = inactive; + = active, no number.
SMILES,FECH inh
Cc1noc(C)c1CCn1c(=O)c2cnc(-c3cccs3)nc2n(C)c1=O,i
COCC(C)NC(=O)CN1C(=O)c2ccccc2S1(=O)=O (configuration not stated),i
O=C(NCCc1nc2cccnc2n1C1CCCCC1)Nc1ccc(F)cc1,i
Cc1ccc(S(=O)(=O)NCc2nc3cccnc3n2C2CC2)cc1,i
Nc1cc(N2CCc3[nH]nc(C(c4ccccc4)c4ccccc4)c3C2)ncn1,i
Cc1ccc(-c2noc3c(=O)n(CCC(=O)Nc4ccc(S(N)(=O)=O)cc4)cnc23)cc1,i
Cc1ncc(-c2c(-c3ccccc3)ncn2CCN2CCCOC2=O)[nH]1,+
CCOc1ccc(C(=O)NCc2nc3cccnc3n2Cc2ccc(C)cc2)cc1,i
O=C(CC1CCN(S(=O)(=O)c2ccccc2)CC1)NCCN1CCN(c2ccccc2F)CC1,i
Cc1cnc(CN(C)C(=O)c2ccc(OCC(=O)N3CCCCC3)cc2)[nH]1,+
O=c1cc(CCn2cnc(-c3ccccc3)c2-c2cccc3cccnc23)nc[nH]1,i
CCCc1c(C)nc2ncnn2c1Sc1ccccc1NC(=O)c1cccc(C)c1,i
CC(C)Oc1cc(N2CCCNC(=O)C2)nc(N)n1,i
O=C(CN1CCN(Cc2ccccc2Cl)S1(=O)=O)NCc1ccccc1Cl,i
CCCc1c(C)nc2ncnn2c1Sc1ccc(NC(=O)c2ccccc2OCC)cc1,+
CCOc1ccccc1NC(=O)CN1CCCN(Cc2cccc(C)c2)S1(=O)=O,+
CCCc1c(C)nc2ncnn2c1Sc1ccc(NC(=O)C(C)C)cc1,i
COc1ccccc1C(=O)N[C@H]1C[C@@H](C(=O)NCc2ccoc2)N(C)C1,i
CCc1ccccc1NC(=O)CN1CCN(Cc2ccc(C)cc2)S1(=O)=O,i
Cc1n[nH]c(C)c1Cc1nc(C2(c3ccc(F)cc3)CCOC2)no1 (configuration not stated),i
Cc1ccc(N2C(=O)N(CC(=O)NC3CCCCC3)c3ccccc3S2(=O)=O)c(C)c1,i
O=C(Cc1ccc(Cl)cc1)N1CCN(S(=O)(=O)c2cc3c4c(c2)CCN4C(=O)CC3)CC1,i
COc1ccc(C)cc1S(=O)(=O)N1CCN(c2nc(C)cc(Nc3ccc(C)cc3)n2)CC1,i
CC(C)CCNC(=O)c1nc[nH]c1C(=O)N1CCC(O)(c2ccc(Cl)cc2)CC1,i
CC(C)N1CCN(C(=O)CCNC(=O)c2cccc3ccnn23)CC1,i
SMILES,FECH inh
Cc1nc(NC(=O)c2cccc(CN3[C@@H]4CC[C@H]3CC(O)C4)c2)nn1C(C)C (some centres not stated),i
COc1ccc(S(N)(=O)=O)cc1-c1noc(C2CCCCC2)n1,i
COc1ccc(C(=O)Nc2ccccc2Sc2c(C)c(C)nc3ncnn23)cc1,+
O=c1cc(CN2CCc3ccccc3C2)nc2nc(NCc3ccccc3)[nH]n12,i
Cc1ccc(N2C(=O)N(Cc3cc(F)cc(F)c3)c3ccccc3S2(=O)=O)c(C)c1,+
c1cnc2c(-c3nccn3CCc3cnc[nH]3)cccc2c1,i
Cn1ccnc1SCCNC(=O)c1cn(-c2ccccc2)nn1,i
Cc1cccc(N(Cc2nc3nc(C)cc(C)n3n2)C(=O)C(C)(C)C)c1,i
CCCn1c(CNS(=O)(=O)c2ccc(CC(C)C)cc2)nc2cccnc21,+
CC(=O)Nc1ccc(Cl)c(-c2n[nH]c(CCc3ccccc3)n2)c1,i
O=c1c2c(nc3nc(CNc4cccc(Cl)c4)[nH]n13)CCC2,+
Cc1ccc(NCc2cc(=O)n3[nH]c(NCc4ccc(F)cc4)nc3n2)cc1Cl,i
COc1ccc(S(=O)(=O)N2CCN(Cc3nc4cccnc4n3-c3cccc(C)c3)CC2)cc1,i
O=C(N[C@@H]1c2ccccc2C[C@@H]1O)c1cccc2ccnn12,i
O=C(Nc1nc2n(n1)C(c1ccc(Cl)cc1)C=C(c1ccccc1)N2)c1cccnc1 (configuration not stated),+
COC(=O)[C@H]1C[C@@H](O)CCN1C(=O)c1ccc(-n2cccn2)cc1,i
CCc1c(C)nc2ncnn2c1Sc1ccc(NC(=O)Nc2ccc(OC)cc2OC)cc1,+
O=C([C@@H]1C[C@@H](O)CN1)N1CCc2onc(C(c3ccccc3)c3ccccc3)c2C1,i
O=C(CCc1ccccc1)Nc1nc2n(n1)C(c1c(F)cccc1Cl)C=C(c1ccccc1)N2 (configuration not stated),+
O=C(NCc1ccccn1)c1nc[nH]c1C(=O)NCc1ccccn1,+
O=C(CN1CCN(Cc2ccc(F)cc2Cl)S1(=O)=O)Nc1ccc(F)c(Cl)c1,i
CC(=O)Nc1ccc(NC(=O)CN2C(=O)CN(C)C(=O)c3ccccc32)cc1,i
CCOc1ccc(Nc2nc(N3CCOCC3)nc3c2cnn3-c2ccccc2)cc1,i

# Screens deposited in PubChem BioAssay by Corson Lab, School of Medicine, Indiana University.
